Measured values taken from the supplement of paper PMC8269313.

System: 4T1
Assay: % inhibition of 4T1 cell number vs DMSO control; higher = stronger growth inhibition
Conditions: 1 µM, 3 days
Outline: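 4T1-H2B-GFP mouse breast cancer cells (3000 per well, 2% FBS medium) were seeded in 96-well imaging plates on plastic, denuded lung or mCAF1 fibroblast-derived matrix, Matrigel (15 μg/mL) or 0.2% gelatin; edge wells were left unused. After 16 h, kinase inhibitors were added at 1 μM final for 3 days. Plates were formalin-fixed, DAPI-stained and imaged on an INCell Analyzer 2200, and GFP-positive nuclei were counted. Percent inhibition of cell number was calculated relative to DMSO control.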

[1] = substrate: lung fibroblast-derived matrix
[2] = substrate: mCAF1 fibroblast-derived matrix

SMILES	% inhibition of 4T1 cell number (substrate: Matrigel)	% inhibition of 4T1 cell number (substrate: gelatin)	% inhibition of 4T1 cell number [1]	% inhibition of 4T1 cell number [2]	% inhibition of 4T1 cell number (substrate: plastic)
O=C(Nc1cccc(Nc2nccc(Nc3cccc(C(F)(F)F)c3)n2)c1)C1CC1 [Aurora Kinase Inhibitor III]	54.8%	74.5%	97.8%	15%	63.6%
O=C1Nc2ccc(Cl)cc2/C1=C/c1cc(Cl)c(O)c(Cl)c1 [PKR Inhibitor, Negative Control]	-11.8%	-80.4%	86.7%	8.78%	-63.2%
CCCCn1c2ccc(O)cc2c2c3c(c(-c4ccccc4Cl)cc21)C(=O)NC3=O [Wee1 Inhibitor II]	52.6%	63%	15.6%	4.43%	57.9%
CSc1nc(-c2ccnc(NC(C)c3ccccc3)c2)c(-c2ccc(F)cc2)[nH]1 (stereo not given) [p38 MAP Kinase Inhibitor III]	-9.55%	-7.6%	10.6%	23.1%	-65%
O=C1c2ccccc2-c2nc3nnnn3nc21 [PDK1/Akt/Flt Dual Pathway Inhibitor]	99%	97.3%	-19.8%	95.4%	97%
c1ccc2c(-c3ccncc3)c[nH]c2c1 [Rho Kinase Inhibitor III, Rockout]	-26.4%	-33.3%	-7.01%	37.7%	-78.9%
O=c1[nH][nH]c2nnc(-c3c(-c4ccccc4)nn4ccccc34)cc12 [ERK Inhibitor II, Negative control]	-40.3%	-11.4%	-10%	3.24%	-83.1%
Nc1ncnc2c1c(I)cn2[C@@H]1O[C@H](CO)[C@@H](O)[C@H]1O [5-Iodotubercidin]	15.7%	59.3%	7.74%	34.1%	24.1%
COc1cc2ncnc(Nc3ccc(Oc4ccccc4)cc3)c2cc1OC [Src Kinase Inhibitor I]	-19.5%	-6.86%	-13.5%	32.6%	-35.4%
